Jurkat viability – reduces viability or proliferation of Jurkat cells. Jurkat E6.1 viability, ATP luminescence, 48 h. inhibition, % at 4 µM. actives 1.2% (n = 56,000). AID 463;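 active = inhibition above the mean inhibition of all tested compounds plus 3 SD, cut at about 28% in these data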
Htt clearance – mutant huntingtin protein clearance. HeLa Exon1htt(103Q)mCFP, aggregate imaging; zero = plate's median compound well. actives 0.42% (n = 47,000). inhibition, % at 1.5 µM;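 active = inhibition of aggregate fluorescence above about 70%, also judged a hit by eye on the cell image, limit read from the data, passing the limit was not always enough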;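 note: cells exposed to compound for three days before fixation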
SKBR3 24h inh – SK-BR-3 proliferation inhibitors. SK-BR-3 viability, CellTiter-Glo ATP luminescence, 24 h; active compounds read low. viability, % at 10 µM. AID 847. actives 0.47% (n = 41,000);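 active = viability at or below the median of all test compounds minus 3 SD, in both replicates if run twice, cut at about 45% in these data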;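 note: 100% = median untreated cell wells and 0% = median positive control drug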
MKP-1 inh – human dual specificity phosphatase 1 inhibition | P28562 | recombinant MKP-1, OMFP hydrolysis fluorescence | inhibition, %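 (compounds tested at a single concentration somewhere between 10 and 100 µM)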 | actives 0.15% (n = 65,000) | AID 374;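 active = inhibition above about 50%, limit read from the data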;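 note: 0% = DMSO max control wells and 100% = wells with enzyme stopped by NaOH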
Cdc25B block – human M-phase inducer phosphatase 2 inhibition. P30305. recombinant Cdc25B, OMFP fluorescence Ex485/Em525. inhibition, %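 (compounds tested at 10 µM final in the well)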. actives 0.1% (n = 65,000); in the data active = inhibition above about 50%
Target sequence (P30305 whole entry, looked up): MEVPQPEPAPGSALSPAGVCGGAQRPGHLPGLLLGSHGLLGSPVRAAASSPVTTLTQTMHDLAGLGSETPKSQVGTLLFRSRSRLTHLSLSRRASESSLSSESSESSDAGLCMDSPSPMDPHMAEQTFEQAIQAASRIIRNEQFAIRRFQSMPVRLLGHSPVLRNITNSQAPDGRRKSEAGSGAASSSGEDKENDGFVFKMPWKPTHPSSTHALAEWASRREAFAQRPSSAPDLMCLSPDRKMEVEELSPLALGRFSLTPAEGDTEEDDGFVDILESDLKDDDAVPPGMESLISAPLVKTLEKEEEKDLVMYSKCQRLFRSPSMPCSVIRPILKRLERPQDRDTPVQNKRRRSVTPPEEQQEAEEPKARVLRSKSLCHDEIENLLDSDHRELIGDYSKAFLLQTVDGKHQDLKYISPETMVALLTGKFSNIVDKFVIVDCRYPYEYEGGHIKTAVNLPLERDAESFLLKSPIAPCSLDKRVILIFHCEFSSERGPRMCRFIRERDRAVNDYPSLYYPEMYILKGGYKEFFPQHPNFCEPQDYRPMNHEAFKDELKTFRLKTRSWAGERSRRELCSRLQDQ
An asterisk follows results filed as active; i = inactive; x = not tested or not shown. The list is not random: actives were taken first. Their share in the collection is about 1.6%.

SMILES	Jurkat viability	Htt clearance	SKBR3 24h inh	MKP-1 inh	Cdc25B block
CC(C)CNC(=O)C1CCN(c2ccc(S(=O)(=O)N3CCOCC3)cc2Cl)CC1	13	x	96	5	-4
Cc1cc(NC(=O)CCCSc2nc(-c3ccco3)cc(C(F)(F)F)n2)no1	-3	x	103	3	1
CCc1ccc(Nc2cc(=O)n(C3CCCCC3)c(=O)[nH]2)cc1	0	x	107	-1	11
O=C(N/C(=C/c1ccc(Br)cc1)c1nc2ccccc2[nH]1)c1ccco1	x	80*	x	x	x
O=C(c1cc(C2CC2)on1)N1CCN(c2ccccc2)CC1	x	-3	x	x	x
Cc1ccnc(NC(=O)CCC(=O)N(CC(=O)NC2CCCCC2)Cc2ccc3c(c2)OCO3)c1	7	x	77	17	7
O=C(Nc1nc(-c2cccs2)cs1)c1ccc(S(=O)(=O)N2CCCCC2)cc1	31	x	x	0	-4
CC(=O)Cc1nsc(NC(=O)c2cc(-c3ccccc3Cl)oc2C)n1	8	x	x	10	-3
O=C(Nc1ccc(F)cc1)N1CCN(c2nc3ccccc3s2)CC1	10	-10	41*	-7	-12
Cc1ccc(S(=O)(=O)N(CC(=O)NCc2ccco2)Cc2ccccc2F)cc1	-6	10	x	4	-2
COc1ccccc1N=c1oc2cc(O)ccc2cc1C(=O)NCC1CCCO1 (stereo not drawn)	10	x	76	14	19
O=C(Nc1cccc(NC(=O)c2ccc(Br)o2)n1)c1ccc(Br)o1	x	x	x	22	-1
Cc1ccn2c(C(=O)c3ccc(Cl)cc3)cnc2c1	x	-18	x	x	x
O=C(NCc1ccc(Cl)cc1)c1noc2c1CCCC2	2	x	85	6	5
CCOc1ccc(S(=O)(=O)N2CCN(c3ccccc3)CC2)c2cccnc12	0	x	42*	28	-3
COc1ccc(OC)c(S(=O)(=O)n2cnc3cc(C)c(C)cc32)c1	7	-2	x	21	-8
CCOc1c(Br)cc(C2NS(=O)(=O)N=C3CCCCCN32)cc1OC (stereo not drawn)	1	x	x	-3	6
CC(=O)c1cc(OC(=O)c2ccncc2)ccc1OC(=O)c1ccncc1	10	x	127	8	-3
Oc1ccc(-c2nc(-c3ccc(O)c(O)c3)cs2)cc1	97*	x	x	7	8
O=C1c2ccccc2-c2ncnc3cccc1c23	-6	-54	114	8	2
CC(C)CN1C(=S)SC(C)(C)C1n1oc(=O)n(-c2ccc(Cl)cc2)c1=O (stereo not drawn)	x	-43	x	x	x
Cn1c(CSc2ncccn2)nnc1SCC(=O)N1CCCc2ccccc21	3	x	24*	7	-11
O=C(Nc1nnc(-c2ccco2)s1)c1ccccc1	1	x	x	5	-8
Cc1nc(C)c(C(=O)Nc2ccc(Oc3ccccc3)cc2)o1	30*	x	x	10	-8
COc1ccc(C2CC(c3ccc(Cl)cc3)Nc3nc(NC(=O)c4ccco4)nn32)cc1 (stereo not drawn)	-11	75*	83	33	4
SMILES	Jurkat viability	Htt clearance	SKBR3 24h inh	MKP-1 inh	Cdc25B block
Cc1ccc2[nH]c(C)c(CN(C)C3CCN(C)CC3)c(=O)c2c1	0	x	26*	5	-8
CN1/C(=C/C(=O)c2nc(S(C)(=O)=O)ncc2Cl)C(C)(C)c2ccccc21	102*	x	x	0	1
O=S(=O)(Nc1ccc(-c2nc3cccnc3s2)cc1)c1cccs1	1	x	x	9	-34
COc1ccc(N2CC(C(=O)O)CC2=O)cc1 (stereo not drawn)	x	1	x	x	x
CC(C)C1O/C(=N/C(=O)Nc2ccc(Cl)c(Cl)c2)NC1=O (stereo not drawn)	-4	x	x	-5	-12
COc1ccc(CN2CCN(C)CC2)cc1OCc1ccccc1	6	74*	x	4	-13
CCOc1ccccc1NC(=O)C1CCN(c2ccc(S(=O)(=O)N3CCCC3)cc2)CC1	1	72*	72	-11	-2
N#Cc1c(NCc2ccccc2)ccnc1NCc1cccnc1	69*	x	77	10	-1
CCOc1ccc(-c2cc(CCCC(=O)Nc3cc(OC)ccc3OC)no2)cc1	x	x	x	3	-21
Cc1ccc(SCCNC(=O)CN2C(=O)c3ccccc3S2(=O)=O)cc1	x	x	89	14	-7
CCOC(=O)c1c(COc2ccccc2)oc2ccc(O)cc12	45*	42	x	8	-5
O=C(NCC1CCCCC1)C1CCN(C(=O)NC2CCCCC2)CC1	9	-14	35*	15	-7
COc1ccc(C(=O)C(CN2CCOCC2)c2ccccc2)cc1F (stereo not drawn)	96*	6	97	-34	-1
CC(Oc1ccc(Cl)cc1Cl)C(=O)Nc1ccncc1 (stereo not drawn)	44*	x	91	5	-1
C=CCN(CC=C)S(=O)(=O)c1ccc2nc(NC(=O)C(C)C)sc2c1	72*	37	84	12	-4
Cc1c(CCC#N)c(N2CCN(C3CCCCC3)CC2)n2c(nc3ccccc32)c1C#N	x	x	6.0*	-3	24
O=C(c1cc2ccccc2oc1=O)N(Cc1ccccc1)Cc1ccc2c(c1)OCO2	x	36	x	x	x
COCCOC(=O)c1[nH]c2c(c1C)C(=O)CC(c1cc(OC)ccc1OC)C2 (stereo not drawn)	65*	x	x	12	-10
CCC(=O)Nc1nc2ccccc2n1Cc1ccc(C)cc1	76*	-39	x	8	-9
COc1ccc(C(=O)Nn2cnc3scc(-c4cccs4)c3c2=O)c(O)c1	-9	42	x	-1	8
C=CCOC(=O)c1[nH]c2c(c1C)C(=O)CC(c1ccco1)C2 (stereo not drawn)	100*	x	x	7	-1
COc1cc(C)c(C(C)C)cc1S(=O)(=O)n1cnc(C)c1	85*	x	x	4	2
Cc1ccc(C)c2[nH]c(=O)c(CN(CCN3CCCC3)C(=O)Nc3cccc(Cl)c3)cc12	51*	39	x	6	-17
CCC(=O)Nc1ccc(-c2nnc(SCC(=O)NCC3CCCO3)n2C)cc1 (stereo not drawn)	x	x	94	-37	15
O=C(c1ccncc1)N(Cc1cc2ccccc2[nH]c1=O)C1CCCCC1	47*	9	57	-6	2
C1=CC2c3ccccc3NC(c3ccncc3)C2C1 (stereo not drawn)	2	x	94	-14	4
Cc1ccc(-c2csc3ncnc(Sc4nnc(CN5CCCCCC5=O)o4)c23)cc1	71*	x	x	32	-15
COc1cc(C2CC(=O)c3c([nH]c(C(=O)OCCOC(C)C)c3C)C2)cc(OC)c1OC (stereo not drawn)	43*	9	x	9	-13

From PubChem BioAssay
